Compounds with a hit are over-represented: about 4.6% of the library has one in this group of screens.
DAX1 inh-1 = inhibitors of human orphan nuclear receptor DAX1 (NR0B1). actives 0.99% (n = 340,000). HEK293 Gal4-DAX1 luciferase reporter, luminescence. inhibition, % at 6.75 µM. AID 504766;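 active means inhibition above the mean over all tested compounds plus 3 SD, cut at about 4.2% in these data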;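 further: 0% = DAX1-transfected cells with DMSO and 100% = empty-vector control cells with DMSO; inhibition shows as a rise in luminescence from relieved DAX1 repression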
Target sequence (P51843 207-470 limits assumed): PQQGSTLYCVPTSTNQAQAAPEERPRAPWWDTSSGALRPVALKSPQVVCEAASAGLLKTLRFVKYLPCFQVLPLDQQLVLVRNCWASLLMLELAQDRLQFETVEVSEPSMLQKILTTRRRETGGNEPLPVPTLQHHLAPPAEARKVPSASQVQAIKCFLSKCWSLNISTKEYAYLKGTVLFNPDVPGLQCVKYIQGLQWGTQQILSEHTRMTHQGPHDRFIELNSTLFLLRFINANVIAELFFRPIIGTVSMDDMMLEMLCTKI
hcDAF-12 act = activators of H. contortus DAF-12 nuclear receptor | HEK293 hcDAF-12 lit1-tk-luc reporter, luminescence; 0% DMSO, 100% Δ7-dafachronic acid | activation, % at 6.8 µM | actives 1.4% (n = 370,000);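 active means activation above the mean of all tested compounds plus 3 SD, cut at about 5.5% in these data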;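 further: 100% = response to 3 µM Δ7-dafachronic acid high control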
hgDAF-12 ag = hgDAF-12 agonism, primary luciferase screen; HEK293 GAL4-hgDAF12 UAS-luciferase reporter, agonist luminescence; normalized to butyrate control; activation, % at 6.8 µM; actives 1.8% (n = 370,000); AID 687014;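 active means activation above a cutoff set at the mean of all screened compounds plus 3 SD, cut at about 10% in these data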;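 further: 0% = DMSO wells and 100% = sodium butyrate wells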
Wee1 stabilizer = inhibitors of human Wee1 degradation; reporter increase, % at 5 µM; P30291; HeLa Luc-Wee1K328M stability, luciferase luminescence; 100% = proteasome inhibitor MG132 effect; actives 1.2% (n = 220,000);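 active means activation above the mean of all tested compounds plus 3 SD, set per screening run, cut at about 8.8% in these data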;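 further: cells exposed to compound for 20 h before luminescence read; 0% = DMSO alone and 100% = MG132 at 30 µM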
ssDAF-12 act = activates DAF-12 receptor from parasite S. stercoralis | actives 1% (n = 370,000) | HEK293 ssDAF-12/GRIP1 lit1-tk-luc reporter, luminescence; % of 3 µM dafachronic acid response | AID 652126 | activation, % at 6.8 µM;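 active means activation above the mean over all tested compounds plus 3 SD, cut at about 0.9% in these data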;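 further: 0% = DMSO-only wells and 100% = 3 µM delta7-dafachronic acid wells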
DAX1 inh-2 = blocks DAX1 repression of SF-1 activated StAR promoter; HEK293T StAR-luciferase reporter, SF-1/DAX-1 repression relief; inhibition, % at 6.8 µM; actives 1.1% (n = 370,000); AID 652010;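 active means inhibition above the mean over all tested compounds plus 3 SD, cut at about 3.6% in these data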;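 further: 0% = DAX-1 cells with DMSO and 100% = cells lacking DAX-1 with DMSO; higher inhibition means more luminescence from relief of DAX-1 repression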
LXRb hcDAF ctr = LXR-beta agonism as hcDAF-12 counter-screen | activation, % at 6.8 µM | AID 743027 | 3,400 tested, under 10 active | shares compounds with hcDAF-12 act | HEK293 Gal4-LXR tk-luc reporter, luminescence, 24 h; normalized: DMSO 0%, positive control 100%;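 active means mean percent activation of the reporter above a cutoff set as the average over tested compounds plus their standard deviation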
Target sequence (P55055 whole entry, looked up, the tested form may be a part): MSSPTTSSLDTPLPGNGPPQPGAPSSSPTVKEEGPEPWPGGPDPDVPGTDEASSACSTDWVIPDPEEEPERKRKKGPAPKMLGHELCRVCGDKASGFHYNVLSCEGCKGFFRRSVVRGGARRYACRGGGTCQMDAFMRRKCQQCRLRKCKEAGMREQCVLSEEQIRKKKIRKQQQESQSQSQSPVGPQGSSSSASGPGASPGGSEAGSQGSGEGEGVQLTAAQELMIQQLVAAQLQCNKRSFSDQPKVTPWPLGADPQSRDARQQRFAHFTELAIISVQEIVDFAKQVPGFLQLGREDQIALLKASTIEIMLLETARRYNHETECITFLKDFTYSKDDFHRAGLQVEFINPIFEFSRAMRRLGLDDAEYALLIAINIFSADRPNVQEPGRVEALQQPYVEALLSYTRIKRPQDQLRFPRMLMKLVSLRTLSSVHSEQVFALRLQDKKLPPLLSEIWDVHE
hcDAF12 conf = hcDAF-12 agonism, confirmation assay; actives 61% (n = 3,400); HEK293 hcDAF-12 lit1-tk-luc reporter, luminescence; % of Δ7-dafachronic acid response; shares compounds with hcDAF-12 act; activation, % at 6.8 µM;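 active means mean activation across triplicate tests above the threshold derived from the earlier primary screen, cut at about 5.5% in these data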;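 further: 0% = DMSO only wells and 100% = 3 µM Δ7-dafachronic acid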
Starred values were filed as active, the others as inactive; nt = not tested or not shown.

SMILES | DAX1 inh-1 | hcDAF-12 act | hgDAF-12 ag | Wee1 stabilizer | ssDAF-12 act | DAX1 inh-2 | LXRb hcDAF ctr | hcDAF12 conf
Cc1ccc(NC(=O)COC(=O)c2ccc(-n3nc(C)cc3C)cc2)c(F)c1 | -1 | -1 | -1 | nt | -2 | 2 | nt | nt
CN(C)C(CNC(=O)CCS(=O)(=O)c1ccccc1)c1ccccc1 (centres undefined) | 0 | 8.9* | 4 | nt | 0 | 0 | 0 | 7.1*
COc1cc(C(=O)N2CCC(N3CCN(C)CC3)CC2)ccc1Nc1ncc2c(n1)N(C)c1ccccc1C(=O)N2C | nt | 6.8* | -5 | nt | 0 | 3.7* | 0 | 6.4*
O=C(NC(=S)Nc1nc(-c2ccccc2)cs1)c1ccco1 | 1 | 7.0* | -1 | 2 | 0 | 0 | 0 | 7.3*
COc1ccc(CC(=O)O/N=C(\N)c2ccc(C)cc2)cc1 | 2 | 7.7* | 5 | 0 | 1.6* | 0 | 0 | 8.5*
O=C(CSC1=NS(=O)(=O)c2cc(Cl)ccc2N1)NCc1ccccc1 | -1 | 7.0* | 1 | nt | -1 | -1 | 0 | -1
O=C(NC(=O)c1c(F)cccc1F)Nc1cccc(Oc2ncc(Cl)cn2)c1 | 1 | -1 | 1 | nt | -1 | 0 | nt | nt
CC(C)N(C(=O)[C@H]1C[C@H](CC(=O)NCCN2CCOCC2)C(=O)N2CCc3c([nH]c4cc(-c5ccco5)ccc34)[C@]12C)C(C)C | -1 | -1 | -1 | nt | -2 | 1 | nt | nt
O=C(NC(=S)Nc1nc(-c2ccccc2)cs1)c1cccs1 | 0 | 8.2* | 3 | 1 | 0 | 0 | 0 | 5
Cc1ccc(-c2cc(-c3ccccc3)no2)cc1 | 2 | 14* | 14* | nt | 1.8* | 3.7* | 2 | 14*
COP(=O)(CC(=O)O)C(CC(C)C)NC(=O)OCc1ccccc1 (centres undefined) | nt | -3 | 1 | nt | -1 | 0 | nt | nt
CCc1c(C)nc(SCC(=O)c2cccs2)c(C#N)c1C | 2 | 8.2* | 6 | 3 | 1 | 2 | 1 | 8.7*
COc1cc(OC)c(C(=O)OCC(=O)NCC2CCCCC2)cc1OC | -1 | -1 | -1 | nt | -1 | 0 | nt | nt
CCN1CCSc2ccc(C(=O)NCc3cccc(F)c3)cc21 | 0 | -2 | 3 | nt | -1 | 0 | nt | nt
CCC(C)[C@H](NC(=O)OC(C)(C)C)C(=O)N/N=C/c1cccc2nccnc12 (some centres undefined) | -1 | 0 | -1 | -1 | -2 | 0 | nt | nt
COc1ccccc1C(=O)Nc1ccc2ccccc2c1 | 3 | 20* | 14* | nt | 1.6* | 1 | 1 | 12*
COC(=O)N/N=C(\C)c1ccc(-n2ccnc2)cc1 | 2 | -1 | -2 | 2 | -1 | 1 | nt | nt
CC1CC(=O)Nc2ccccc2N1C(=O)CSc1ccc2ccccc2n1 (centres undefined) | -1 | 0 | 3 | nt | -1 | -1 | nt | nt
O=C(NC(=S)Nc1nc2ccccc2s1)c1ccco1 | 3 | 11* | 13* | 6 | 2.2* | 2 | 1 | 12*
CCOc1cc(/C=C2\N=C(C)OC2=O)cc(Br)c1OCC(=O)OC | 0 | 6.7* | -1 | -1 | 1 | 0 | 0 | 2
Cc1cccc(C(=O)Nc2cccc(C(=O)N/N=C/c3ccncc3)c2)c1 | -1 | 1 | 0 | -2 | -2 | -1 | nt | nt
Cc1ccc(C2c3[nH]c4ccccc4c3C[C@H]3C(=O)N(c4ccccc4C(=O)N4CCC[C@H]4C(=O)O)C(=O)N23)cc1 (some centres undefined) | 2 | 7.6* | 4 | nt | 0 | 1 | 0 | 3
CCOC(=O)N1CCN(C(=O)c2ccc3nc(N4CCC(C)CC4)sc3c2)CC1 | -2 | -1 | 0 | 1 | -2 | -1 | nt | nt
COc1cc2ccccc2cc1C(=O)Nc1nccs1 | 1 | 10.0* | 11* | nt | 1.4* | 1 | 1 | 11*
C=CCNC(=S)Nc1c(C(=O)OC)[nH]c2cc(OC)ccc12 | 1 | 9.7* | 7 | 0 | 1 | 1 | 1 | 7.5*
SMILES | DAX1 inh-1 | hcDAF-12 act | hgDAF-12 ag | Wee1 stabilizer | ssDAF-12 act | DAX1 inh-2 | LXRb hcDAF ctr | hcDAF12 conf
Brc1ccc(-c2nc3ccccc3s2)s1 | 3 | 10.0* | 13* | 3 | 1.2* | 1 | 1 | 11*
CCCNC(=O)c1ccc(-c2nc3ccccc3s2)s1 | -4 | 6 | 4 | 2 | -1 | 2 | nt | nt
O=C(O)[C@@H]1CCCN1C(=O)c1ccccc1N1C(=O)[C@@H]2Cc3c([nH]c4ccccc34)C(c3cccc(Cl)c3)N2C1=O (some centres undefined) | -1 | 8.8* | 2 | nt | 0 | 1 | 0 | 4
c1ccc2[nH]c(-c3cnco3)cc2c1 | 1 | 6.7* | 1 | nt | 1 | -1 | 0 | 7.3*
CCOC(=O)COn1c(=O)c(-c2cc3ccccc3o2)[n+]([O-])c2ccccc21 | 1 | 9.3* | 9 | 2 | 1.0* | 3 | 1 | 14*
Cc1cc(C)n2nc(SCC(=O)N3CC(C)CC(C)C3)nc2n1 (centres undefined) | 0 | -2 | 4 | nt | -1 | -1 | nt | nt
COc1ccccc1C(=O)CC(=O)c1ccccc1 | 2 | 6.7* | 11* | nt | 1.5* | 1 | 1 | 11*
COc1ccc(-c2nc3c4ccccc4ccn3c2CN2CCCCC2)cc1 | 2 | 7.0* | 4 | -2 | -1 | 0 | 0 | 1
COc1ccc(NC(=O)CN(C)C(=O)c2ccc(S(=O)(=O)Nc3ccccc3C)cc2)cc1 | 0 | 1 | 0 | nt | -1 | 1 | nt | nt
Cc1cccc(-n2c(C)cc(/C=N\NC(=O)c3ccco3)c2C)c1 | 2 | 2 | 10 | 3 | -1 | 2 | nt | nt
CCC(=O)Nc1ccc(NC(=O)c2ccccc2)nc1 | 0 | 7.0* | 11* | 2 | 1.0* | 4.1* | 1 | 3
C[C@@H]1CN(c2ccc(N3CCNC[C@@H]3C)cc2C#N)C[C@H](C)O1 | nt | -1 | 1 | nt | -1 | 0 | nt | nt
COc1ccccc1C(=O)NNC(=O)c1ccccc1 | 6.0* | 10* | 7 | nt | 1.0* | 2 | 1 | 11*
Clc1ccc(OCCCCSc2ncccn2)cc1 | 1 | -1 | 1 | -1 | -2 | 0 | nt | nt
COc1ccc(C(=O)/C=C/Nc2ccccn2)c(OC)c1 | nt | 3 | 9 | 5 | 1 | 3 | nt | nt
O=C(Cc1cccs1)Nc1cccc(-c2nc3cc4ccccc4cc3[nH]2)c1 | 1 | 9.4* | 13* | 1 | 1 | 3 | 2 | 5
COc1cccc(C(=O)/C=C/Nc2ccc(S(=O)(=O)Nc3onc(C)c3C)cc2)c1 | 0 | 13* | 9 | 2 | 0 | 3 | 0 | 2

Screens (PubChem BioAssay)
